The results in this text go back to PubChem BioAssay AID540358 (NMMLSC, 2011).

Values joined by “and” are separate entries in the source; they are usually repeats but may differ in a detail not shown here. Identical values can stand only once. Hit rate of the full screen: of about 1,100 compounds, about 260 (24%) were called active.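 How the source made its calls: active means surface receptor percent response at or below 58%, roughly 3 SD from nonfluorescent compounds; inactive means the rest.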 Not all results are given here.

For this assay, the target named is Beta-2 adrenergic receptor (Homo sapiens) (UniProt P07550). In words: beta2AR agonists via receptor internalization, confirmation, cell-based, FAP fluorogen, flow cytometry, single point, cherry pick 1 (AID 540358). The settings on record: Am2.2-beta2AR cells, at 10 µM, active compounds read low.
Sequence of Beta-2 adrenergic receptor (Homo sapiens) (P07550 whole entry, looked up): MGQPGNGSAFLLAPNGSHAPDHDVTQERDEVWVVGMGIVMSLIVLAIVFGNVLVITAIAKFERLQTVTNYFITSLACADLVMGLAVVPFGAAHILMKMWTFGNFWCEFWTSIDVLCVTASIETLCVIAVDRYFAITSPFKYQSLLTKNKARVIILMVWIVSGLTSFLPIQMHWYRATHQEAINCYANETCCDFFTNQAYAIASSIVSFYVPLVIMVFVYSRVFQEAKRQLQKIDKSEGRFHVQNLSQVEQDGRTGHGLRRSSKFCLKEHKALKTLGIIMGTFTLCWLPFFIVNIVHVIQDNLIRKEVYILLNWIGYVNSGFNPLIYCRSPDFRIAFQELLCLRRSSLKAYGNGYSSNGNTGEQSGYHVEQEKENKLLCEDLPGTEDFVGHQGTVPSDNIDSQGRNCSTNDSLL
For the compound `COc1ccc(OC)c(NC(=O)c2sc3nc(C)cc(C)c3c2N)c1`, the percent response (surface receptor) was 34.7% (active).

Regarding `CC(=O)Nc1ccc(Nc2c3ccccc3nc3ccccc23)cc1`, the percent response (surface receptor) was 80.8% (inactive).

For `COc1ccc(C(CCNCc2ccccc2F)c2ccc(F)cc2)cc1` (stereo unspecified), the percent response (surface receptor) was 109% (inactive).

Take `CSc1ccc(CNC(=O)c2ccc(NC(=O)C3=CSCCO3)cc2)cc1`: the percent response (surface receptor) was 17.5% (active).

Consider `COc1cc(C#Cc2ccc3cc(CCCO)oc(=O)c3c2)cc(OC)c1`, for which the percent response (surface receptor) was 68.2% (inactive).

Turning to `O=C(Nc1ccc2c(c1)OCCO2)C(c1ccc(F)cc1)N1CCCCC1` (stereo unspecified), the percent response (surface receptor) is 112% (inactive).

On to `COc1ccc(OC)c(S(=O)(=O)N(C)CC(=O)N2CCN(c3ccccc3)CC2)c1`, for which the percent response (surface receptor) was 88.9% (inactive) and 123% (inactive).

With `COc1ccc(-c2ccnc(SCC(=O)N3CCOCC3)n2)cc1`, the percent response (surface receptor) was 104% (inactive).

With `CC(=O)c1ccc(NC(=O)c2ccc3c(Cl)c4c(nc3c2)CCCC4)cc1`, the percent response (surface receptor) was 66.5% (inactive).

Turning to `COc1ccc(S(=O)(=O)N2CCCC(C(=O)Nc3ccc(NC(=O)c4ccccn4)cc3)C2)cc1` (stereo unspecified), the percent response (surface receptor) is 44.1% (active).

Regarding `CCOc1ccccc1NC(=O)COc1ccc(S(=O)(=O)N2CCCC2)cc1`, the percent response (surface receptor) was 128% (inactive).

Consider `CCOc1ccccc1N1C(=O)CC(Sc2nccc(C)n2)C1=O` (stereo unspecified), for which the percent response (surface receptor) was 106% (inactive).

As for `O=S(=O)(Nc1ccc2[nH]ncc2c1)c1ccccc1Cl`, the percent response (surface receptor) is 89.6% (inactive).

For the compound `CC(=O)Nc1ccc(CN2CCC(Oc3ccc(C(=O)N4CCCC4)cc3)CC2)cc1`, the percent response (surface receptor) is 104% (inactive).

Turning to `COc1ccc2c(c1OC)C(=O)OC2Nc1nc(-c2ccccc2)cs1` (stereo unspecified), the percent response (surface receptor) was 99.6% (inactive).

Regarding `CCN1CCC2(CC1)N=C(c1ccc(F)cc1)C(=S)N2C(=O)c1ccc(C)cc1`, the percent response (surface receptor) is 92.8% (inactive).

Regarding `CCCOc1ccc(C(=O)C(CCC(CNCC)C(=O)c2ccc(OCCC)cc2)CNCC)cc1` (stereo unspecified), the percent response (surface receptor) is 61% (inactive).

Take `OC(CNCc1ccc(Cl)c(Cl)c1)c1ccccc1` (stereo unspecified): the percent response (surface receptor) was 110% (inactive).

In the case of `O=C(NCCCn1ccnc1)C1CCCN(S(=O)(=O)c2cc(Cl)ccc2Cl)C1` (stereo unspecified), the percent response (surface receptor) was 17.8% (active).

For the compound `C=CCNC(=S)N/N=C/c1ccc(C)s1`, the percent response (surface receptor) is 110% (inactive).

For the compound `O=C1C(=O)N(CC2COc3ccccc3O2)c2ccccc21` (stereo unspecified), the percent response (surface receptor) is 95.3% (inactive).

Turning to `Cc1ccc(Cl)cc1NC(=O)CN1CCN(S(=O)(=O)N2CCOCC2)CC1`, the percent response (surface receptor) was 93.5% (inactive).

As to `Oc1ccc(N=Cc2sc3ccccc3c2Cl)cc1`, the percent response (surface receptor) was 101% (inactive).

For `N#Cc1cccc(NC(=O)COC(=O)c2ccccc2C(=O)c2ccc(Cl)c([N+](=O)[O-])c2)c1`, the percent response (surface receptor) was 85.9% (inactive).

With `Cc1ccc(OCC(=O)Nc2ccc(-c3nc4ncccc4o3)cc2)cc1`, the percent response (surface receptor) was 38.8% (active) and 23.3% (active).

As for `CCOC(=O)c1ccc(NC(=O)Cn2nnc(-c3ccc(C)cc3)n2)cc1`, the percent response (surface receptor) was 12.3% (active) and 4.86% (active).

As to `O=C(C1CCN(c2nnc(-n3cccc3)s2)CC1)N1CCc2ccccc2C1`, the percent response (surface receptor) is 146% (inactive).

In the case of `Cc1cc(S(=O)(=O)N2CCOCC2)ccc1OCC(=O)Nc1cccc(C(F)(F)F)c1`, the percent response (surface receptor) was 99% (inactive).

For the compound `CCOc1ccc(NC(=O)COc2ccc(S(=O)(=O)N3CCCC3)cc2)cc1`, the percent response (surface receptor) was 104% (inactive).

As for `CCCCCCCCCCOC(=O)Cn1c(COc2ccc(C)cc2)[n+](C)c2ccccc21`, the percent response (surface receptor) was 108% (inactive).

On to `CCCN(CCc1ccccc1)C1CCc2c(O)cccc2C1` (stereo unspecified), for which the percent response (surface receptor) was 111% (inactive).

Regarding `CC(=O)c1cccc(NC(=O)COc2ccc(S(=O)(=O)N3CCOCC3)cc2)c1`, the percent response (surface receptor) was 120% (inactive).

In the case of `CSc1ccc(CCNC(=O)C2CCN(c3nnc(-n4cccc4)s3)CC2)cc1`, the percent response (surface receptor) was 60.9% (inactive).

As for `Cc1ccc(Sc2cc(N3CCOCC3)nc(-c3ccccc3)n2)cc1`, the percent response (surface receptor) was 22.9% (active).

Turning to `COc1ccc(-n2nc3c(N4CCC(C(=O)NCc5ccccc5)CC4)nnc(C)c3c2C)cc1`, the percent response (surface receptor) is 152% (inactive).

Take `CC(CCc1ccccc1)NCC(O)c1cccc([N+](=O)[O-])c1` (stereo unspecified): the percent response (surface receptor) was 119% (inactive).
